Assay results published in PubChem BioAssay (NCATS).
Inconclusive results are not listed. Activity calls are given as the source filed them. The call rests on the fitted dose curve; in most records, active means well fitted inhibition curve with a large enough effect; inconclusive means small, poorly fitted or top-dose-only effect; inactive means flat fitted curve, though single readings scatter.

Test system: HaCat
Assay: Cytotoxic Profiling of Annotated Libraries Using Quantitative High-Throughput Screening (AID 1296008); further: nearly all actives have a fitted effect of over 60% in size
Settings: Five cell lines viability, CellTiter-Glo ATP luminescence, 48-72 h; max response: hits give low values
Method in brief: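 Compounds were pin-transferred onto cells and incubated 48 or 72 hr at 37 degree Celsius, 95% humidity. CellTiter-Glo was added, plates sat 10 min at room temperature, then ATP-coupled luminescence was imaged as the viability read-out.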

Row | SMILES | outcome
1 | C=CC1C(O[C@@H]2O[C@H](CO)[C@@H](O)[C@H](O)[C@H]2O)OC=C(C(=O)OC)C1CC(=O)O (some centres undefined) | inactive
2 | CC(C)(O)c1ccc2c(c1)C(O)CC1C(C)(C(=O)O)CCCC21C (centres undefined) | inactive
3 | CC(C)(O)C1CCC2(C)C3C(O)C4C(C13)C42CO (centres undefined) | inactive
4 | O=c1ccn(C2OC(CO)C(O)C2O)c(=O)[nH]1 (centres undefined) | inactive
5 | CCCC(N[C@@H](C)C(=O)N1[C@H](C(=O)O)C[C@@H]2CCCC[C@@H]21)C(=O)OCC (some centres undefined) | inactive
6 | CCC[C@@H]1C[C@@H](C(=O)N[C@@H]([C@H]2O[C@H](SC)[C@H](O)[C@@H](O)[C@@H]2O)[C@@H](C)O)N(C)C1 | inactive
7 | COc1cc([C@H]2OC[C@@H]3[C@@H](c4ccc(O[C@@H]5O[C@H](CO)[C@@H](O)[C@H](O)[C@H]5O)c(OC)c4)OC[C@]23O)ccc1O | inactive
8 | O=C(OCc1cccc(O)c1O[C@@H]1O[C@H](CO)[C@@H](O)[C@H](O)[C@H]1O)C1(O)C(=O)C2C=CC1C1C=CC(=O)C(O)(C(=O)OCc3cccc(O)c3O[C@@H]3O[C@H](CO)[C@@H](O)[C@H](O)[C@H]3O)C21 (some centres undefined) | inactive
9 | COC(=O)CC[C@@H](C)[C@H]1CC[C@H]2[C@@H]3CC(=O)[C@H]4C[C@H](OC(C)=O)CC[C@]4(C)[C@H]3CC[C@]12C | inactive
10 | FC(F)(F)c1cc(C(F)(F)F)c2ccc3nc(-c4nnco4)cn3c2n1 | inactive
11 | COc1c(C)c2c(c(O)c1C/C=C(\C)CC/C=C(\C)CCC(=O)O)C(=O)OC2 | inactive
12 | CC[C@@H](c1ccc(F)c(F)c1)n1c(C(=O)OC)c(-c2ccno2)[nH]c1=S | inactive
13 | CC(C)=CCC/C(C)=C/CC/C(C)=C/CC[C@]1(C)CCc2cc(O)cc(C)c2O1 | inactive
14 | CC1=CC(=O)CC(C)(C)C1CCC(C)OC1OC(COC(=O)c2cc(O)c(O)c(O)c2)C(O)C(O)C1O (centres undefined) | inactive
15 | COc1ccc(/C=C/C(=O)O[C@H]2[C@@H]3C=CO[C@@H](O[C@@H]4O[C@H](CO)[C@@H](O)[C@H](O)[C@H]4O)[C@@H]3[C@@]3(CO)O[C@@H]23)cc1O | inactive
16 | Cc1ncc([N+](=O)[O-])n1CC(O)CN1CCOCC1 (centres undefined) | inactive
17 | C=CC(C)(O)CC/C=C(/C)C(=O)OC1C(OC2OCC(OC3OC(CO)C(O)C(O)C3O)C(OC3OCC(O)C(OC4OC(C)C(O)C(O)C4O)C3O)C2O)COC(OC(=O)C23CCC(C)(C)CC2C2=CCC4C5(C)CCC(OC6OC(CO)C(OC7OC(CO)C(O)C(OC8OCC(O)C(O)C8O)C7O)C(O)C6O)C(C)(C)C5CCC4(C)C2(C)CC3O)C1O (centres undefined) | inactive
18 | O=C1C[C@@H](c2ccc(O)cc2)Oc2cc(O)ccc21 | inactive
19 | CC(C)CC(=O)n1cc(C(N)=O)c(=O)cc1C(O)c1ccccc1 (centres undefined) | inactive
20 | COc1cc([C@H]2OC[C@]3(OC(C)=O)[C@@H](c4ccc(O[C@@H]5O[C@H](CO)[C@@H](O)[C@H](O)[C@H]5O)c(OC)c4)OC[C@H]23)ccc1O | inactive
21 | CC(C)=CCc1ccc(Oc2c(O)cc(C)cc2CO)c(C(=O)O)c1O | inactive
22 | O=C(O)CCc1cccc(O[C@@H]2O[C@H](CO)[C@@H](O)[C@H](O)[C@H]2O)c1O | inactive
23 | COC(=O)[C@@]1(O)C=CC[C@@H]2[C@@]3(C)C[C@@H](c4ccoc4)OC(=O)[C@H]3CC[C@]21C | inactive
24 | CC(C)CC(=O)OC[C@H]1O[C@@](COC(=O)CC(C)C)(O[C@H]2O[C@H](CO)[C@@H](O)[C@H](O)[C@H]2O)[C@@H](OC(=O)CC(C)C)[C@@H]1OC(=O)CC(C)C | inactive
25 | C=CC(C)(C)O[C@@H]1O[C@H](CO[C@@H]2OC[C@](O)(CO)[C@H]2O)[C@@H](O)[C@H](O)[C@H]1O | inactive
26 | CCC(C)/C=C(C)/C=C/C1=CC2=C(Cl)C(=O)C(C)(OC(C)=O)C(=O)C2=CN1C1CCCCN(C(CCC(N)=O)C(=O)O)C1=O (centres undefined) | inactive
27 | CN[C@@H]1[C@@H](O)[C@@H](O[C@@H]2[C@@H](O)[C@H](O[C@H]3O[C@H](CN)[C@@H](O)[C@H](O)[C@H]3O)[C@@H](N)C[C@H]2NC(=O)[C@@H](O)CN)OC[C@]1(C)O | inactive
28 | O=C(O)C[C@@H](NC(=O)c1cc(-c2ccc(-c3ccncc3)cc2)cs1)c1ccccc1 | inactive
29 | CC(CCC1(O)OC2CC3C4CCC5CC(O[C@@H]6O[C@H](CO)[C@@H](O)[C@H](O)[C@H]6O[C@@H]6OC[C@@H](O)[C@H](O)[C@H]6O)C(O)CC5(C)C4CCC3(C)C2C1C)CO[C@@H]1O[C@H](CO)[C@@H](O)[C@H](O)[C@H]1O (some centres undefined) | inactive
